In PubChem BioAssay (NCATS):
Records with an inconclusive call do not appear. Unmarked numbers belong to inactive results. Calls follow the shape of the dose curve; as a rule, active = well fitted inhibition curve with a large enough effect; inconclusive = small, poorly fitted or top-dose-only effect; inactive = flat fitted curve, though single readings scatter.

Target: Calcium and integrin-binding protein 1 (Homo sapiens) (UniProt Q99828)
Experiment: Primary qHTS for Identification of Calcium Integrin Binding Protein 1 (CIB1) Competitor (AID 1508620);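 also: GST tagged CIB1 binding a fluorescein labelled alphaIIb integrin peptide tracer; top concentration of the series differs between compounds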
Conditions: CIB1-GST / FITC-alphaIIb peptide fluorescence polarization; series mostly up to 114 µM; activity change, negative = inhibition: at the top concentration
In short: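 CIB1-GST (1 uM final) and compound incubated 15 min at room temperature before adding FITC-alphaIIb peptide tracer (100 nM final). Competition for binding read by fluorescence polarization (ex 480, em 540) after another 15 min at room temperature.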
% is scaled to controls: 0 for no effect and ±100 for the full control effect.

Sequence of Calcium and integrin-binding protein 1 (Homo sapiens) (Q99828 whole entry, looked up): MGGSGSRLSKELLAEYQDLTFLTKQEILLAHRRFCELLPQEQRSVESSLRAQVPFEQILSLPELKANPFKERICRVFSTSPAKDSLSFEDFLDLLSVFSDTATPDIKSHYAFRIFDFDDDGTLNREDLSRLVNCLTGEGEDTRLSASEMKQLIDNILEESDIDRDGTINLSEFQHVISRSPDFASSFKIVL

Row | SMILES | activity change, negative = inhibition
1 | CN1CCN(c2nnc(NC(=O)Nc3ccc(Cl)c(Cl)c3)s2)CC1 | 1.66%
2 | O=[S+]([O-])(Nc1ccc(-c2nc3ccccc3[nH]2)cc1)c1ccc2c(c1)CCO2 | 0.754%
3 | Oc1ccc(COc2cccc3ccccc23)c2cccnc12 | 2.17%
4 | COc1cc(O)c(C(CC(=O)N2CCC(Cc3ccccc3)CC2)c2ccc3c(c2)OCO3)c(OC)c1 (centres undefined) | 1.35% [at 228 µM]
5 | CC(=O)Nc1sc2c(c1-c1cccc3ccccc13)CCNC2 | 0.479%
6 | N#CN1CCC(N[S+](=O)([O-])c2cccc(F)c2)CC1 | 3.12%
7 | CC(C)(C)CNc1ncnc2ccc(-c3ccc(C(=O)O)o3)cc12 | -12.2%
8 | Cc1ccc(OCCn2c(CCNC(=O)c3ccncc3)nc3ccccc32)cc1 | 2.21%
9 | O=C(O)c1ccc2c(c1)C(=O)N([C@@H](Cc1ccc(O)cc1)C(=O)O)C2=O | -6.08%
10 | O=S(=O)(Nc1cc(O)cc2cccnc12)c1ccc(Br)s1 | -23%
11 | Cc1cc(C)nc(NC(=S)N2CCN(c3ccc(S(C)(=O)=O)cc3F)CC2)c1 | -4.21%
12 | COc1cc(OC)cc(-c2nnc3n2N=C(c2ccc(OC)c(OC)c2)CS3)c1 | -6.1%
13 | O=S(=O)(c1ccc2ccccc2c1)N1CCN(S(=O)(=O)c2c(F)cccc2F)CC1 | -1.01%
14 | NC(=O)C1CCN(c2nc(-c3cccc(Cl)c3)cs2)CC1 | 1.55%
15 | N#Cc1ccc(OC2=NS(=O)(=O)c3ccccc32)cc1 | 0.726%
16 | S=C(Nc1cc(Cl)ccn1)N1CCN(c2ccc(Cl)cc2Cl)CC1 | 1.39%
17 | Cc1ccc(OCCn2c(CCNC(=O)c3cc(F)cc(F)c3)nc3ccccc32)cc1 | -7.19%
18 | O=c1c2ccc(C(F)(F)F)cc2nc2sc(Nc3ccc4c(c3)CCC4)nn12 | 6.94%
19 | COc1ccc(C(=O)OCC#CCSc2nnc(-c3cccc4ccccc34)o2)cc1 | -0.271%
20 | CN1CCN(C(=O)c2cccc(-c3ccc(CNc4ccc(N5CCN(C(=O)OC(C)(C)C)CC5)cc4)o3)c2)CC1 | -2.72%

Row | SMILES | activity change, negative = inhibition
21 | NC(=O)C1CCN(c2ncc(-c3cccc(F)c3)s2)CC1 | -1.28%
22 | COC(=O)c1ccc(O)c2ncc(NC3CCNCC3)cc12 | -22.8%
23 | Cc1cc(N[S+](=O)([O-])c2ccc(NC(=O)Cn3c(=O)oc4ccc(Cl)cc43)cc2)no1 | 1.67%
24 | COC(=O)c1ccc(OC(C)=O)c2ncccc12 | -14.7%
25 | O=C1CCc2cc(S(=O)(=O)Nc3ccc4ncccc4c3)ccc2N1 | 3.16%
26 | COc1ccc(C2Nc3ccccc3C(=O)N2Cc2cccnc2)cc1COc1c(C)cc(NC(C)=O)cc1C (centres undefined) | 2.45%
27 | O=C(Nc1cc(C(F)(F)F)ccc1Cl)C(O)Cc1ccccc1 (centres undefined) | 0.177%
28 | Cc1cc2c(s1)c1cnn(Cc3c(Cl)cccc3Br)c(=O)c1n2C | 6.86%
29 | COc1ccc(OC)c(NC(=O)C(OC(=O)CNC(=O)c2ccccc2)c2ccccc2)c1 (centres undefined) | 2.26%
30 | Cc1cc(C)nc(NC(=S)N2CCN(c3cc(Cl)c(Cl)c(Cl)c3)CC2)c1 | 5.25%
31 | Oc1cc(NCc2ccc(F)cc2)cc2cccnc12 | 1.19%
32 | COc1cccc(C(=O)Nc2ccc(-c3nc4ccccc4[nH]3)cc2)c1 | 3.84%
33 | O=C(OCC#CCSc1nnc(-c2cccc3ccccc23)o1)c1ccc(F)nc1 | -1.26%
34 | Cc1cnc(-c2ccccc2C(C)O)nc1NCc1ccc(-c2cccnc2)cc1 (centres undefined) | -11.9%
35 | N#Cc1nc(NCCCO)nc(Nc2ccccc2)n1 | 0.426%
36 | C=CCc1cc(F)c(S(=O)(=O)N2CCN(S(=O)(=O)c3ccc4c(c3)OCCO4)CC2)cc1F | 3.05%
37 | Cc1cc(C)nc(NC(=S)N2CCN(c3nsc4ccccc34)CC2)c1 | -11.9%
38 | Cc1cnc(-c2ccccc2C(C)O)nc1NCC1CCN(c2cccnc2)CC1 (centres undefined) | 9.82%
39 | COc1ccc(-c2nc3ccccc3c(=O)n2Cc2ccccc2)cc1OCc1ccc(NC(C)=O)cc1 | 1.17%
